Shown are actives, neighbours in structure and some others; about 11% of the full set was active somewhere.
ALDH1A1 inh – qHTS Assay for Inhibitors of Aldehyde Dehydrogenase 1 (ALDH1A1). Aldehyde dehydrogenase 1A1 (Homo sapiens), P00352. Purified ALDH1A1, NADH fluorescence, propionaldehyde substrate. Potency, µM (top dose mostly 75.3 µM), most hits filed as inhibitors. 220,000 tested, 7.3% active. AID 1030, 2008
HPGD block – qHTS Assay for Inhibitors of HPGD (15-Hydroxyprostaglandin Dehydrogenase) | 150,000 tested, 4.3% active | Potency, µM, hits mostly inhibitors | AID 894, 2007 | purified HPGD, NADH fluorescence kinetic, PGE2 substrate | 15-hydroxyprostaglandin dehydrogenase [NAD(+)] (Homo sapiens), P15428
Target sequence (P15428 whole entry, looked up): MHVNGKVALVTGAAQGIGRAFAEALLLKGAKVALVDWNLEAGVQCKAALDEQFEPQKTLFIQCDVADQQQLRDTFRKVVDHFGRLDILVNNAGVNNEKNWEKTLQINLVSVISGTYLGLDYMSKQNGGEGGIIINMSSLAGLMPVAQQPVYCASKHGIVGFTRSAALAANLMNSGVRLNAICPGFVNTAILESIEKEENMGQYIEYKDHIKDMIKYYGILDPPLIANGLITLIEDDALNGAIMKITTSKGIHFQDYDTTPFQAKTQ
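NADH formation kinetics: reaction with 30 uM PGE2 and 1 mM NAD+ (final), 20 nM enzyme, Tris-HCl pH 8 with Tween 20, after 15 min compound preincubation at room temperature. Fluorescence change, last versus first of five reads.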
IMPase inh – qHTS Assay for Identifying the Cell-Membrane Permeable IMPase Inhibitors; Inositol monophosphatase 1 (Rattus norvegicus), P97697; CHO-M1 cells, IP1 accumulation, HTRF TR-FRET ratio; inhibition (IP1 accumulation), % at 46.1 µM; 120,000 tested, under 10 active; AID 901, 2007; active = well fitted curve in the direction sought with a large enough effect in the signal ratio, not every such curve was filed as active; inconclusive = small, poorly fitted or top-dose-only effect, or a change in a side signal; inactive = no such curve, though single readings can be large or run the other way; the % refers to the signal ratio;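 note: cells stimulated with carbachol in lithium chloride buffer; higher means more IMPase inhibition seen as more IP1 and lower FRET ratio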
Target sequence (P97697 whole entry, looked up): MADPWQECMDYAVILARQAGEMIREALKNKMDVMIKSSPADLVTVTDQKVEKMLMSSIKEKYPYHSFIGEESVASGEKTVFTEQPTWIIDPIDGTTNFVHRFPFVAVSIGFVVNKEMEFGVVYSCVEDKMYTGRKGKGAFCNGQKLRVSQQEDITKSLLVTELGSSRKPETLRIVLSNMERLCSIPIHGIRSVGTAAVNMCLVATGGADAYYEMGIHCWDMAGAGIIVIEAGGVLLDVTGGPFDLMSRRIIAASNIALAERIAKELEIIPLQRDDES
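Seeded CHO-M1 cells were dosed with compound at up to 46 uM, stimulated with carbachol for 30 min, then lysed in IP-One detection reagents. Higher IP1 lowers the TR-FRET signal.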
NPSR antagonist – qHTS Assay for Antagonists of the Neuropeptide S Receptor: cAMP Signal Transduction. Q6W5P4. CHO-NPSR cells, cAMP TR-FRET, antagonist mode. Potency, µM (top dose mostly 38.3 µM), actives largely listed as inhibitors. 220,000 tested, 1% active; active = well fitted curve in the direction sought with a large enough effect; inconclusive = small, poorly fitted or top-dose-only effect, or another doubt; inactive = no such curve, though single readings can be large; an effect the other way counts as inactive or inconclusive; note: nearly all actives have a fitted effect of over 50% in size
IMPase Li inh – qHTS Assay for Identifying the Cell-Membrane Permeable IMPase Inhibitors: Potentiation with Lithium; 210,000 tested, 0.35% active; CHO-M1 cells, IP1 TR-FRET (IP-One), carbachol + lithium; AID 1457, 2008; Potency, µM (doses to about 59.4 µM), most hits filed as inhibitors; active = well fitted curve in the direction sought with a large enough effect; inconclusive = small, poorly fitted or top-dose-only effect, or another doubt; inactive = no such curve, though single readings can be large; an effect the other way counts as inactive or inconclusive;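 note: IP1 builds up when IMPase is blocked and the TR-FRET signal falls; nearly all actives have a fitted effect of over 50% in size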
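Lithium-sensitised IP1 accumulation assay; M1-expressing CHO cells treated 30 min at 37C with compound. Competitive antibody detection by time-resolved FRET followed a 10 min room-temperature lysis step.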
PNC assembly inh – High Content Assay for Compounds that inhibit the Assembly of the Perinucleolar Compartment; PC3M PTB-GFP, PNC prevalence imaging, 16 h; stronger effect = lower value; AID 2417, 2010; activity change (PNC), negative = inhibition, % at 10 µM; 140,000 tested, 3.1% active;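 active = readout at or below -70, meaning at least 70% loss of cells showing the perinucleolar compartment, a nuclear body marking cancer cells; inconclusive = readout between -30 and a set limit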
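Read-out is percentage of cells bearing a perinucleolar compartment, from automated 20x imaging of fixed, Hoechst-stained PC3M PTB-GFP cells. Cells were seeded 4 h, then exposed 16 h to compound (23 nl of library stock) in duplicate plates.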
Numbers stand for hits; - = inactive; ? = inconclusive; . = not tested or not shown; [ ] = dose if it differs, or a comment. Unless noted, calls come from the whole dose curve; as a rule, active = well fitted inhibition curve with a large enough effect (not every such curve was filed as active); inconclusive = small, poorly fitted or top-dose-only effect, or another doubt; inactive = no such curve, though single readings can be large or run the other way.

SMILES	ALDH1A1 inh	HPGD block	IMPase inh	NPSR antagonist	IMPase Li inh	PNC assembly inh
CCOC(=O)/C(=C/C=C1\Sc2ccccc2N1CC)C(C)=O	13µM	28µM	.	-	-	-
CCc1ccc(OCC(=O)c2c(O)c3ccccc3oc2=O)cc1	?	.	.	-	-	.
S=C1NCCc2ccccc2C1c1ccccc1Cl (configuration not stated)	-	-	-	-	-	-
Cc1ccc(NC(=O)N2CCCn3c(SCC(=O)c4ccccc4)nnc32)cc1	.	.	.	-	.	.
COc1ccc(C(=O)NC2=C(C#N)CCC2)cc1OC	-	-	-	-	-	-
COc1ccc(C2=NCC(CSc3nccc(=O)[nH]3)S2)cc1 (configuration not stated)	?	14µM	-	-	-	-
COC(=O)c1cnn2c(C)c(Cc3cccc(F)c3)c(C)nc12	?	?	-	-	-	-88
O=C(/C=C/c1ccc(OC2CSC2)cc1)c1ccc(Cl)cc1	-	-	.	-	-	-
COc1ccc(C2=C(SC)CC2=NC(C)(C)C)cc1	17.8µM	-	.	-	-	?
O=C(/C=N/O)NCC1CCNCC1	-	-	-	-	-	-
CCOC(=O)c1ccc(NC(=O)[C@@H](NC(N)=O)C(C)C)cc1	.	.	.	-	.	.
Cc1cc(Cl)ccc1NC(=O)CCC(=O)O	-	-	.	-	-	-83.5
COc1ccc(Nc2ccncc2[N+](=O)[O-])cc1	-	.	.	-	-	.
[N-]=[N+]=Nc1ccc(C(=O)CSC[C@@H](NC(=O)CC[C@@H](N)C(=O)O)C(=O)NCC(=O)O)cc1	.	.	-	.	.	.
Cc1cc(Cl)ccc1NC(=S)NCCC(c1ccccc1)c1ccccc1	-	-	-	-	-	-86
COc1ccc(C2NC(=O)NC(O)(C(F)(F)F)C2C(=O)c2ccc(F)cc2)cc1 (configuration not stated)	?	-	-	-	-	-
O=C(Nc1ccc(N2CCOCC2)cc1N1CCOCC1)c1cccs1	-	-	-	-	-	-
O=c1oc2cc(Oc3ccc(C(F)(F)F)cc3[N+](=O)[O-])ccc2c2c1CCC2	16µM	?	-	-	-	-
Cc1ccc(NC(=O)Cc2ccc3c(c2)CCCC3)cc1C	?	-	-	-	-	-
CCOC(=O)c1ccc(N2C(=O)CC(N3CCN(Cc4ccccc4)CC3)C2=O)cc1 (configuration not stated)	28µM	-	-	-	-	-
CC(C)N1C(=O)C2C(C(=O)NCc3ccccc3)C3C=CC2(O3)C1C(=O)NC(C)(C)C (configuration not stated)	-	-	-	-	-	-
Cc1ccc(-n2cccc2/C=C2/C(=N)N3C(=NC2=O)SN=C3S(C)(=O)=O)cc1Cl	18µM	-	-	-	-	-
CCOc1cc2[nH]c(=O)n(Cc3ccccc3)c(=O)c2cc1OCC	?	-	-	-	-	-
CN(C)c1nc(N)nc(CSc2n[nH]c(-c3ccccc3)n2)n1	-	4µM	-	-	-	-
COc1nc(OC)nc(N2CCC(C(=O)Nc3cccc4ccccc34)CC2)n1	-	-	-	-	-	?
SMILES	ALDH1A1 inh	HPGD block	IMPase inh	NPSR antagonist	IMPase Li inh	PNC assembly inh
CCOc1cc(C2C3=C(CCCC3=O)N(C)C3=C2C(=O)CCC3)cc(Cl)c1O	-	-	-	-	-	-100.0
CSc1cccc(NC(=S)N(Cc2ccc(C)cc2)Cc2ccccn2)c1	-	.	.	-	-	.
O=C(NCC1CCCO1)c1ccc(COc2ccc(F)cc2)o1 (configuration not stated)	10µM	25µM	-	-	-	-
CN(C)c1ccc(C(CC(=O)O)NC(=O)c2ccc(Cl)cc2)cc1 (configuration not stated)	18µM	-	-	-	-	-
CC1CCCN(CCOCCSc2ccccc2)C1 (configuration not stated)	-	-	.	-	-	?
O=C(c1ccccn1)N1CCN(C(=O)c2ccccn2)CC1	-	-	-	-	-	-
COc1cc2[nH]c(=S)nc(NCCc3ccc(C)cc3)c2cc1OC	-	.	.	?	-	.
COC(=O)C(O)(CC(=O)Nc1ccc(OC)cc1)C(F)(F)F (configuration not stated)	-	-	-[0.369 µM]	-	-	?
N#Cc1c2n(c3c(=S)nc[nH]c13)CCCCC2	19µM	-	-	-	?	-

Screening results as filed in PubChem.
